Bioassay records (PubChem)
AGP1 TOR yeast: yeast TOR pathway AGP1-GFP modulation; S. cerevisiae AGP1-GFP multiplex flow cytometry, 3 h; GFP as percent of DMSO wells; GFP response vs DMSO, % at 10 µM; hit rate 0.02% among 320,000; AID 2066;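 active = GFP response relative to DMSO above a set limit, near screen average plus 3 SD, cut at about 150% in these data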;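 also: median GFP channel fluorescence of the gated AGP1 strain per well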
LAP4-GFP MLPCN: modulators of TOR pathway LAP4-GFP in S. cerevisiae | GFP response vs DMSO, % at 10 µM | S. cerevisiae LAP4-GFP multiplex, flow cytometry GFP, 3 h; median GFP as percent of DMSO wells | hit rate 0.34% among 320,000;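 active = GFP response vs DMSO above a set limit, about the screen mean plus 3 SD, cut at about 150% in these data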
CIT2 TOR yeast: modulators of TOR pathway CIT2-GFP in S. cerevisiae; S. cerevisiae CIT2-GFP strain, flow cytometry, 3 h; 100 means same as DMSO wells; GFP response vs DMSO, % at 10 µM; hit rate 0.065% among 320,000; AID 2029;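 active = GFP response relative to DMSO above a set limit, near the screen mean plus 3 SD, cut at about 150% in these data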;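 also: ratio of well median GFP fluorescence to mean of DMSO wells on the plate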
RPL19A TOR yeast: modulators of TOR pathway RPL19A-GFP in S. cerevisiae; percent response vs DMSO, % at 10 µM; hit rate 0.3% among 330,000; AID 2025; S. cerevisiae RPL19A-GFP strain, flow cytometry, 3 h; stronger effect = lower value;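 active = percent response vs DMSO below 50%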;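 also: median channel GFP fluorescence of the barcoded RPL19A-GFP strain; ratio of sample median GFP to plate DMSO average so 100% = DMSO; lower means less RPL19A-GFP as with rapamycin TOR inhibition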
MEP2 TOR yeast: modulators of TOR pathway MEP2-GFP in S. cerevisiae; hit rate 0.51% among 330,000; S. cerevisiae MEP2-GFP strain, flow cytometry GFP, 3 h; 100% = DMSO control level; AID 2016; GFP response vs DMSO, % at 10 µM;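 active = GFP response versus DMSO above a set limit, roughly screen mean plus 3 SD, cut at about 180% in these data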;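 also: median GFP fluorescence of the barcode-gated MEP2-GFP cells per well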
LAP4-GFP pick2: yeast LAP4-GFP modulation, second cherry pick; shares compounds with LAP4-GFP MLPCN; S. cerevisiae LAP4-GFP strain, flow cytometry GFP, 3 h; GFP response vs DMSO, % at 10 µM; hit rate 20% among 590; AID 2621;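 active = GFP signal as percent of the solvent control above about 150%, meaning raised reporter expression, limit read from the data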;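 also: ratio of well median GFP fluorescence to plate DMSO mean so 100% = DMSO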
MEP2 cherry2: reconfirmed MEP2-GFP TOR pathway modulator in yeast; hit rate 10% among 590; shares compounds with LAP4-GFP MLPCN; GFP response vs DMSO, % at 10 µM; S. cerevisiae MEP2-GFP strain, flow cytometry GFP, 3 h;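 active = GFP signal above 150% of the solvent control wells, that is a rise of more than half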;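 also: median channel GFP fluorescence of all gated yeast cells per well; ratio of median GFP to plate DMSO average so 100% = DMSO level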
RPL19A GFP CP2: reconfirmed modulator of RPL19A-GFP TOR reporter in yeast; shares compounds with LAP4-GFP MLPCN; S. cerevisiae RPL19A-GFP strain, flow cytometry GFP, 3 h; stronger effect = lower value; 100% means same as DMSO wells; GFP response vs DMSO, % at 10 µM; hit rate 3% among 590;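 active = under 65% GFP response relative to DMSO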;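 also: median GFP channel fluorescence per well over the all cells gate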
CIT2 GFP CP2: reconfirmed modulator of CIT2-GFP TOR reporter in yeast; shares compounds with LAP4-GFP MLPCN; S. cerevisiae CIT2-GFP strain, flow cytometry GFP, 3 h; DMSO control wells read 100%; GFP response vs DMSO, % at 10 µM; hit rate 8% among 590; AID 2624;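 active = GFP response vs DMSO above about 150%, limit read from the data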;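 also: median green fluorescence per well over all gated yeast cells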
AGP1-GFP pick2: reconfirmed modulator of AGP1-GFP TOR reporter in yeast; percent response vs DMSO, % at 10 µM; shares compounds with LAP4-GFP MLPCN; AID 2643; 590 tested, under 10 active; S. cerevisiae AGP1-GFP strain, flow cytometry GFP, 3 h;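 active = over 150 percent of DMSO response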;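 also: median GFP channel fluorescence over all cells without mother daughter split; sample median GFP divided by mean DMSO control so 100% equals DMSO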
Yeast autofluor: yeast s288c autofluorescence artifact, counter-screen; fluorescence change (kMESF span) at 33 µM; shares compounds with LAP4-GFP MLPCN; S. cerevisiae s288c, 520 nm autofluorescence, flow cytometry, 3 h; stronger effect = higher value; zero means same as solvent-only cells; 610 tested, under 10 active;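 active = fluorescence span over the dose series, or activity score, above about 33, limit read from the data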
Starred values were filed as active, the others as inactive; / = not tested or not shown; [ ] = another dose, or the depositor's remark. This is a sample that favours compounds with a hit; in the whole collection about 0.93% have one here.

SMILES	AGP1 TOR yeast	LAP4-GFP MLPCN	CIT2 TOR yeast	RPL19A TOR yeast	MEP2 TOR yeast	LAP4-GFP pick2	MEP2 cherry2	RPL19A GFP CP2	CIT2 GFP CP2	AGP1-GFP pick2	Yeast autofluor
COC(=O)c1cc2n(n1)CCN(Cc1cccc(OC)c1)C2=O	103	92	96	105	104	/	/	/	/	/	/
CCOc1ccc(CC(=O)Nc2nccs2)cc1	104	105	102	98	106	/	/	/	/	/	/
Cc1ccc2nc(/C(C#N)=C\c3ccc(N4CCOCC4)o3)[nH]c2c1	104	132	126	101	143	/	/	/	/	/	/
CSc1ccccc1OCc1cc(C(=O)N2CCN(c3ccccc3)CC2C)no1 (stereo unspecified)	93	112	92	97	96	/	/	/	/	/	/
Oc1cc(-c2ccc(N3CCCCC3)nc2)cc2cccnc12	87	164*	97	92	115	117	119	103	99	98	0.5
Cc1ccc(S(=O)(=O)N2CCOc3ccccc32)c(C)c1NS(C)(=O)=O	108	113	103	98	98	/	/	/	/	/	/
CCNc1c([N+](=O)[O-])c(=O)n(CC)c2ccccc12	97	99	100	96	92	/	/	/	/	/	/
Cc1c(N2C(=O)/C(=C\c3ccccc3O)SC2=S)c(=O)n(-c2ccccc2)n1C	93	170*	108	95	96	/	/	/	/	/	0.6
Cc1ccccc1OCC(=O)NNC(=S)NC(=O)c1ccco1	114	159*	107	113	120	/	/	/	/	/	0.6
COc1cc(/C=C2/C(=O)c3cccc([N+](=O)[O-])c3C2=O)c(Br)cc1O	86	109	93	96	82	136	116	109	116	104	0.1
COc1ccc2[nH]c(C(=O)O)c(CCN3C(=O)c4cccc([N+](=O)[O-])c4C3=O)c2c1	32	97	92	64	151	99	105	101	102	101	/
Cc1ccc(S(=O)(=O)NC(C)C(=O)N2CCOCCOCCOCCOCC2)cc1 (stereo unspecified)	90	77	84	90	97	/	/	/	/	/	/
CCOC(=O)N/N=C(/C)c1ccc([N+](=O)[O-])o1	96	100	101	96	98	/	/	/	/	/	/
CCOc1ccccc1/C=c1\sc2ncnn2c1=O	66	275*	68	97	87	226*	112	108	110	89	0.91
Cc1cc(NC2CCCCC2)nc(NCc2ccccc2)n1	108	103	115	111	114	/	/	/	/	/	/
Cc1ccc(O)c(C(=O)c2cnc(/N=C(\N)N(C)C)nc2)c1	106	99	107	104	96	/	/	/	/	/	/
O=C1N(c2ccccc2C(F)(F)F)OC1(Cc1ccccc1)c1ccccc1 (stereo unspecified)	97	94	101	96	99	112	106	109	112	103	0
CC(C)N(C(=O)COC(=O)c1ccc(Cl)c(S(N)(=O)=O)c1)C(C)C	113	174*	82	82	105	102	105	102	98	103	/
CC(=O)OC[C@]12CC[C@H]3[C@@](C)(CC[C@H]4C(C)(C)CCC[C@]34C)[C@@H]1C[C@H](C1=CC(=O)O[C@@H]1OC(C)=O)O2	80	155*	105	95	104	210*	173*	98	172*	100	4.4
CCn1cc(C(=O)Nc2ccc(OC)c(S(=O)(=O)N3CCCCC3)c2)c(=O)c2ccc(C)nc21	113	158*	138	107	175*	96	102	102	97	103	/
CC1=C/C(=N\OS(=O)(=O)c2ccccc2)C(C(C)C)=CC1=O	75	191*	60	86	92	172*	157*	96	117	75	1.1
CC1=C(C)/C(=N\OS(=O)(=O)c2ccc(C)cc2)C=CC1=O	80	244*	86	79	86	160*	145	106	153*	87	0
COC(=O)CCC(=O)OC1(C)C(=O)C2=COC(c3ccc(OC)cc3)=CC2=C(Br)C1=O (stereo unspecified)	18	127	49	39*	79	151*	129	72	108	43	2.2
CNC(=O)c1c(O)c2cccc3c2n(c1=O)CC3	99	99	97	104	99	/	/	/	/	/	/
Cc1cccc(/C=C/C(=O)c2ccc([N+](=O)[O-])o2)c1	61	176*	80	90	84	247*	150*	93	157*	102	9.7
SMILES	AGP1 TOR yeast	LAP4-GFP MLPCN	CIT2 TOR yeast	RPL19A TOR yeast	MEP2 TOR yeast	LAP4-GFP pick2	MEP2 cherry2	RPL19A GFP CP2	CIT2 GFP CP2	AGP1-GFP pick2	Yeast autofluor
COc1cc(NC(=O)c2cccc(C)c2)ccc1NC(=O)c1cc2ccccc2o1	99	91	101	107	113	/	/	/	/	/	0.1
CCn1nnc(NC(=O)COc2ccc(C3CCCCC3)cc2)n1	95	97	97	91	97	/	/	/	/	/	/
COC1=C(N)C(=O)c2nc(-c3nc(C(=O)O)c(C)c(-c4ccc(OC)c(OC)c4O)c3N)ccc2C1=O	67	218*	71	60	132	309*	252*	95	349*	98	/
COc1ccc(CCNC2=C(Cl)C(=O)N(CCc3ccccc3)C2=O)cc1OC	97	109	90	98	112	/	/	/	/	/	0
O=C1NC(=Nc2ccccc2)SC1(CO)CO	102	107	113	102	117	/	/	/	/	/	/
Cc1cc(C(=O)Nn2c(-c3ccncc3)nc3ccccc3c2=O)ccc1[N+](=O)[O-]	101	102	99	99	107	/	/	/	/	/	/
Cc1cc(Nc2ccccc2)nc(NCc2ccccc2)n1	98	92	112	102	107	/	/	/	/	/	/
[O-]/[N+](=C\c1ccccc1)c1ccc(Br)cc1	94	107	100	96	111	/	/	/	/	/	/
O=C1c2cccc3c([N+](=O)[O-])ccc(c23)C(=O)N1c1ccccn1	83	193*	191*	115	301*	193*	324*	122	196*	114	13
Cc1ccc(C2=NN(S(C)(=O)=O)C(c3ccc4c(c3)OCO4)C2)cc1 (stereo unspecified)	99	105	128	108	106	/	/	/	/	/	4.6
